Where a name gives a salt, the structure may show the parent alone. ± gives the standard deviation of the averaged measurements.
Assays:
[1] = tested on: Saccharomyces cerevisiae BY4741 SeMeCo community; experiment: z-score of prototroph abundance vs DMSO median; higher = larger share of this subpopulation than in DMSO controls; settings: 10 µM; 24 h; SM minimal medium; subpopulation (auxotrophy): Prototroph
Summary of the method: (§1)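 Automated confocal microscopy of paraformaldehyde-fixed cells was used to follow a Saccharomyces cerevisiae BY4741 community carrying four plasmids, each restoring one auxotrophy and encoding a distinct fluorescent protein. The community was pre-grown overnight to OD600 1.0, diluted to 0.3, and added at 70 µl to 384-well plates acoustically predosed with library drugs (10 µM final) for 24 h of growth in minimal SM medium. Single-auxotroph fluorescent strains set thresholds and autofluorescence correction, and each subpopulation's abundance was scored as a z-score against the vehicle-well median.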

[2] = tested on: Saccharomyces cerevisiae BY4741 SeMeCo community; experiment: z-score of subpopulation abundance vs DMSO median, subpopulation auxotrophic for M; higher = larger share of this subpopulation than in DMSO controls; settings: 10 µM; 24 h; SM minimal medium; subpopulation (auxotrophy): M
Summary of the method: as §1

[3] = tested on: Saccharomyces cerevisiae BY4741 SeMeCo community; experiment: z-score of subpopulation abundance vs DMSO median, subpopulation auxotrophic for L; higher = larger share of this subpopulation than in DMSO controls; settings: 10 µM; 24 h; SM minimal medium; subpopulation (auxotrophy): L
Summary of the method: as §1

[4] = tested on: Saccharomyces cerevisiae BY4741 SeMeCo community; experiment: z-score of subpopulation abundance vs DMSO median, subpopulation auxotrophic for U; higher = larger share of this subpopulation than in DMSO controls; settings: 10 µM; 24 h; SM minimal medium; subpopulation (auxotrophy): U
Summary of the method: as §1

[5] = tested on: Saccharomyces cerevisiae BY4741 SeMeCo community; experiment: z-score of subpopulation abundance vs DMSO median, subpopulation auxotrophic for H; higher = larger share of this subpopulation than in DMSO controls; settings: 10 µM; 24 h; SM minimal medium; subpopulation (auxotrophy): H
Summary of the method: as §1

[6] = tested on: Saccharomyces cerevisiae BY4741 SeMeCo community; experiment: z-score of subpopulation abundance vs DMSO median, subpopulation auxotrophic for LU; higher = larger share of this subpopulation than in DMSO controls; settings: 10 µM; 24 h; SM minimal medium; subpopulation (auxotrophy): LU
Summary of the method: as §1

[7] = tested on: Saccharomyces cerevisiae BY4741 SeMeCo community; experiment: z-score of subpopulation abundance vs DMSO median, subpopulation auxotrophic for LM; higher = larger share of this subpopulation than in DMSO controls; settings: 10 µM; 24 h; SM minimal medium; subpopulation (auxotrophy): LM
Summary of the method: as §1

[8] = tested on: Saccharomyces cerevisiae BY4741 SeMeCo community; experiment: z-score of subpopulation abundance vs DMSO median, subpopulation auxotrophic for HM; higher = larger share of this subpopulation than in DMSO controls; settings: 10 µM; 24 h; SM minimal medium; subpopulation (auxotrophy): HM
Summary of the method: as §1

[9] = tested on: Saccharomyces cerevisiae BY4741 SeMeCo community; experiment: z-score of subpopulation abundance vs DMSO median, subpopulation auxotrophic for HU; higher = larger share of this subpopulation than in DMSO controls; settings: 10 µM; 24 h; SM minimal medium; subpopulation (auxotrophy): HU
Summary of the method: as §1

[10] = tested on: Saccharomyces cerevisiae BY4741 SeMeCo community; experiment: z-score of subpopulation abundance vs DMSO median, subpopulation auxotrophic for UM; higher = larger share of this subpopulation than in DMSO controls; settings: 10 µM; 24 h; SM minimal medium; subpopulation (auxotrophy): UM
Summary of the method: as §1

[11] = tested on: Saccharomyces cerevisiae BY4741 SeMeCo community; experiment: z-score of subpopulation abundance vs DMSO median, subpopulation auxotrophic for HL; higher = larger share of this subpopulation than in DMSO controls; settings: 10 µM; 24 h; SM minimal medium; subpopulation (auxotrophy): HL
Summary of the method: as §1

[12] = tested on: Saccharomyces cerevisiae BY4741 SeMeCo community; experiment: z-score of subpopulation abundance vs DMSO median, subpopulation auxotrophic for HLU; higher = larger share of this subpopulation than in DMSO controls; settings: 10 µM; 24 h; SM minimal medium; subpopulation (auxotrophy): HLU
Summary of the method: as §1

[13] = tested on: Saccharomyces cerevisiae BY4741 SeMeCo community; experiment: z-score of subpopulation abundance vs DMSO median, subpopulation auxotrophic for HLM; higher = larger share of this subpopulation than in DMSO controls; settings: 10 µM; 24 h; SM minimal medium; subpopulation (auxotrophy): HLM
Summary of the method: as §1

[14] = tested on: Saccharomyces cerevisiae BY4741 SeMeCo community; experiment: z-score of subpopulation abundance vs DMSO median, subpopulation auxotrophic for HUM; higher = larger share of this subpopulation than in DMSO controls; settings: 10 µM; 24 h; SM minimal medium; subpopulation (auxotrophy): HUM
Summary of the method: as §1

[15] = tested on: Saccharomyces cerevisiae BY4741 SeMeCo community; experiment: z-score of subpopulation abundance vs DMSO median, subpopulation auxotrophic for LUM; higher = larger share of this subpopulation than in DMSO controls; settings: 10 µM; 24 h; SM minimal medium; subpopulation (auxotrophy): LUM
Summary of the method: as §1

[16] = tested on: Saccharomyces cerevisiae BY4741 SeMeCo community; experiment: z-score of subpopulation abundance vs DMSO median, subpopulation auxotrophic for HLUM; higher = larger share of this subpopulation than in DMSO controls; settings: 10 µM; 24 h; SM minimal medium; subpopulation (auxotrophy): HLUM
Summary of the method: as §1

[17] = tested on: Saccharomyces cerevisiae BY4741 SeMeCo community; experiment: mean cell size (pixel area) (pixels); higher = larger cells; settings: 10 µM; 24 h; SM minimal medium
Summary of the method: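 A Saccharomyces cerevisiae BY4741 community carrying four plasmids, each with a fluorescent marker and each complementing one auxotrophy, was exposed for 24 h to drug at a final 10 µM in SM medium in acoustically predosed 384-well plates. The overnight preculture (OD600 = 1.0) was diluted to OD600 = 0.3 before 70 µl was added per well. Cells were then fixed with paraformaldehyde, imaged by automated confocal microscopy and analysed in Harmony to derive mean cell pixel area per well, averaged over 3 replicates. Same SeMeCo high-content imaging drug screen: Selleck FDA-approved drugs at 10 µM, 24 h in SM medium, 384-well plates, 3 replicates.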

SMILES	z-score of prototroph abundance [1]	z-score of subpopulation abundance [2]	z-score of subpopulation abundance [3]	z-score of subpopulation abundance [4]	z-score of subpopulation abundance [5]	z-score of subpopulation abundance [6]	z-score of subpopulation abundance [7]	z-score of subpopulation abundance [8]	z-score of subpopulation abundance [9]	z-score of subpopulation abundance [10]	z-score of subpopulation abundance [11]	z-score of subpopulation abundance [12]	z-score of subpopulation abundance [13]	z-score of subpopulation abundance [14]	z-score of subpopulation abundance [15]	z-score of subpopulation abundance [16]	mean cell size [17]
CC(=O)O[C@H]1C[C@@]2(C)[C@@H](C[C@@H](O)[C@H]3[C@@]4(C)CC[C@@H](O)[C@@H](C)[C@@H]4CC[C@@]32C)/C1=C(\CCC=C(C)C)C(=O)O [Fusidate Sodium]	-0.65	0	-0.11	0.34	1.44	0.21	-0.02	0.57	2	-0.27	1.13	1.2	1.04	1.17	-0.25	-0.08	–
C[C@H]1COc2c(C3(N)CC3)c(F)cc3c(=O)c(C(=O)O)cn1c23 [Pazufloxacin mesylate]	-0.35	-0.46	0.31	0.53	0.02	0.86	-0.18	-0.36	0.48	-0.02	-0.07	1.38	-0.08	-0.08	-0.3	0.08	–
COc1cc2c(cc1OC)[C@@H]1Cc3ccc(OC)c(OC)c3CN1CC2 [Rotundine]	–	0.07	-0.28	–	0.05	0.16	–	-0.02	0.17	–	0.52	0.67	-0.41	0.14	-0.04	–	12.5 ± 0.15
CN1C2CCCC1CC(NC(=O)c1nn(C)c3ccccc13)C2 (stereo unspecified) [Granisetron HCl]	-0.01	-0.02	0.65	–	1.08	-0.06	–	0.45	-0.52	–	0.42	0.66	-0.26	0.03	0.06	–	11.8 ± 0.16
CN(C)CCCC1(c2ccc(F)cc2)OCc2cc(C#N)ccc21 (stereo unspecified) [Citalopram HBr]	-0.34	-0.6	-0.17	1.58	0.36	0.92	-0.05	-0.81	0.64	–	-0.06	0.43	0.45	0.08	-0.03	1.38	–
OC(CCN1CCCCC1)(c1ccccc1)C1CCCCC1 (stereo unspecified) [Trihexyphenidyl hydrochloride]	–	0.49	0.5	0.45	-0.13	1.04	-0.29	-0.75	-0.18	–	-0.03	-0.09	0.68	-0.31	0.73	-0.13	–
CCC(C)C1OC2(CCC1C)CC1CC(CC=C(C)C(OC3CC(OC)C(OC4CC(OC)C(O)C(C)O4)C(C)O3)C(C)C=CC=C3COC4C(O)C(C)=CC(C(=O)O1)C34O)O2 (stereo unspecified) [Ivermectin]	-1.61	-0.12	-0.07	0.12	1.41	-0.12	0.26	1.17	1.39	1.13	0.26	2.13	0.72	2.99	1.28	0.72	–
CNS(=O)(=O)CCc1ccc2[nH]cc(C3CCN(C)CC3)c2c1 [Naratriptan HCl]	0.15	0.48	-0.79	0.55	-0.46	0.2	0.06	-0.44	0.27	0.23	-0.28	-0.03	-0.19	-0.27	-0.24	-0.77	–
CN[C@@H]1[C@@H](O)[C@@H](O[C@@H]2[C@@H](O)[C@H](O[C@H]3OC(CN)=CC[C@H]3N)[C@@H](N)C[C@H]2N)OC[C@]1(C)O [Sisomicin sulfate]	-0.71	1.6	1.01	0.55	-0.72	0.28	1.22	0.61	0.07	0.74	0.51	0.06	0.84	0.52	1.13	2.37	–
C#C[C@]1(OC(C)=O)CC[C@H]2[C@@H]3CCC4=C[C@@H](OC(C)=O)CC[C@@H]4[C@H]3CC[C@@]21C [Ethynodiol diacetate]	0.6	-0.73	-0.15	-1.03	-0.43	-0.48	0.57	-0.18	-0.23	-0.32	0.67	0.1	-0.54	-0.26	-0.12	0.38	–
C[N+](C)(C)CCOC(=O)CCC(=O)OCC[N+](C)(C)C [Succinylcholine Chloride Dihydrate]	0.17	1.02	-0.65	0.38	–	-1.48	–	0.1	–	0.5	-0.8	-0.97	-0.3	-0.03	-0.49	0.02	12 ± 0.24
CCC[S+]([O-])c1ccc2[nH]c(NC(=O)OC)nc2c1 (stereo unspecified) [Albendazole Oxide]	0.33	-0.33	-0.98	0.49	-0.72	-0.51	–	0.14	–	0.18	-0.18	-0.31	-0.85	0.36	-0.65	–	12.4 ± 0.35
CC(=O)[C@H]1CC[C@H]2[C@@H]3CC=C4C[C@@H](O)CC[C@]4(C)[C@H]3CC[C@]12C [Pregnenolone]	0.29	-0.05	1.12	-0.89	-0.46	-0.42	–	-0.44	-0.76	-0.48	0.47	-0.1	0.71	-0.94	-0.02	–	12.46 ± 0.12
Cc1cc(NS(=O)(=O)c2ccc(N)cc2)no1 [Sulfamethoxazole]	-0.28	0.51	0.5	-0.2	-0.46	0.02	–	–	-0.16	0.65	–	1.04	-0.58	-0.13	-0.02	–	12.4 ± 0.24

From the supplement of paper PMC8975748
